The text below walks through data of PubChem BioAssay AID1851 (National Center for Advancing Translational Sciences (NCATS), 2009).

Several values for one entry are separate records, joined by “and”; a condition that tells them apart may be missing. Equal values may be shown once. The whole screen tested about 16,000 compounds, of which about 2,600 (16%) were called active. About 20% were inconclusive and are not listed. A selection follows. Values without a mark were called inactive. Calls come from the whole dose curve; as a rule, active = well fitted curve in the direction sought with a large enough effect; inconclusive = small, poorly fitted or top-dose-only effect, or effect the other way; inactive = no such curve, though single readings can be large or run the other way.
% is set by controls: 0 for no effect and ±100 for the full control effect.

Cytochrome P450 2D6 (Homo sapiens), sequence (P10635 whole entry, looked up): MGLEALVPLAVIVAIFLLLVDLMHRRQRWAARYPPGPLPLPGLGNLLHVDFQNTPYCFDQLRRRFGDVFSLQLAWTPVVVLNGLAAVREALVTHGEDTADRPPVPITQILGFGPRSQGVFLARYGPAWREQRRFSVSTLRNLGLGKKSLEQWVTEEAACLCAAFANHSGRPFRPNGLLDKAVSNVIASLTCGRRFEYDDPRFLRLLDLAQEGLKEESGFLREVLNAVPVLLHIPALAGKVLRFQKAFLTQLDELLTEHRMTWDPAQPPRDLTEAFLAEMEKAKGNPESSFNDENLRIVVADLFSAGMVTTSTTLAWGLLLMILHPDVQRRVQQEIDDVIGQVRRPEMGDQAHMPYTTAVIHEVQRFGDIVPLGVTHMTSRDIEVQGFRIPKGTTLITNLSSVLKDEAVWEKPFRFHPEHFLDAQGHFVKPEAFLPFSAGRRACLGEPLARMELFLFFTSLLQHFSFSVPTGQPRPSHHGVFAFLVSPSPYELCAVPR

The assay has as its target Cytochrome P450 2D6 (Homo sapiens) (UniProt P10635). Briefly: Cytochrome panel assay with activity outcomes. The settings on record: recombinant CYP, pro-luciferin dealkylation, luminescence, p450-cyp2d6; series mostly up to 57.1 µM.
Consider `COc1ccc(/C=N/NC(=O)c2cccc([N+](=O)[O-])c2)cc1OS(=O)(=O)c1ccc(C)cc1`, for which the AC50 entry is “inactive”.

Regarding `CCc1nnc(NC(=O)CCC(=O)N2CCN(c3ccccn3)CC2)s1`, the AC50 result was “inactive”.

Regarding `CC1(C)OC(C(N)=O)C(C(N)=O)O1` (configuration not stated), the AC50 result was “inactive”.

In the case of `CN(C)N1C(N)=C(C#N)C(c2cccnc2)C2=C1CC(C)(C)CC2=O` (configuration not stated), the AC50 entry was “inactive”.

For `O=C(O)c1ccccc1C(=O)NCc1ccc(F)cc1`, the AC50 result is “inactive”.

Regarding `COc1cccc(-c2nc(NCCc3c[nH]c4ccc(OC)cc34)c3ccccc3n2)c1`, the AC50 is 20 µM (active).

As to `O=S(=O)(c1ccccc1)N1CCN(c2cc(-c3ccccc3)nc3ncnn23)CC1`, the AC50 entry is “inactive”.

For `C/C(O)=C\c1nc2ccccc2oc1=O`, the AC50 result is “inactive”.

As to `COc1cccc(CSCC(=O)O)c1`, the activity, negative = inhibition was 14.7% [at 11.4 µM].

For the molecule `Cc1cccc(NC(=O)CSc2nnnn2C)n1`, the AC50 result was “inactive”.

As for `CN=C(NC#N)Nc1ccc(C2=NNC(=O)C[C@@H]2C)cc1`, the AC50 entry is “inactive”.

Turning to `CCCN1CNC(=S)N(c2cccc(C)c2C)C1`, the AC50 result is “inactive”.

For `COc1ccc(O[C@H]2C=C[C@@H](c3ccccc3)O[C@H]2CO/N=C(/C)CCC(=O)OC[C@@H]2O[C@H](C#Cc3ccccc3)C=C[C@@H]2Oc2ccc(C)cc2)cc1`, the activity, negative = inhibition was 11.9% [at 11.4 µM].

With `Cc1ccccc1NC(=S)NN1CCN(C)CC1`, the AC50 result is “inactive”.

For the molecule `Cc1ccc(NC(=O)Cn2nc([N+](=O)[O-])c(Br)c2C)cc1C`, the AC50 result is “inactive”.

As to `O=C(c1ccco1)N1CCC2(CC1)CN(c1ccc(-c3ccccc3)cc1)C2`, the AC50 result is “inactive”.

On to `CCCCc1cc(=O)oc2cc(OCC(=O)N(CC)CC)ccc12`, for which the AC50 is 12.6 µM (active).

As for `COc1ccc(NC(=O)c2cc(-c3cccnc3)nc3ccc(C)cc23)cc1OC`, the AC50 result was “inactive”.

For `COCc1nnc(NC(=O)c2ccc(S(=O)(=O)N3CCCCCC3)cc2)o1`, the AC50 entry is “inactive”.

Consider `O=C(O)C1CC2(C1)CC(C(=O)O)C2` (configuration not stated), for which the activity, negative = inhibition was 10.8% [at 11.4 µM].

On to `O=C(Nc1ccccc1)N1CCCC2(CCN(C(=O)c3ccco3)CC2)C1`, for which the AC50 entry was “inactive”.

Regarding `Cc1ccc(C)c(Cn2cnc3c(cnn3C(C)(C)C)c2=O)c1`, the AC50 result was “inactive”.

Regarding `O=[N+]([O-])c1ccc(/C=N/Nc2cc(Cl)nc(-c3ccccc3)n2)cc1`, the AC50 entry was “inactive”.

As to `CCc1ccc(CN(C(=O)c2cc3ccccc3oc2=O)C2CCS(=O)(=O)C2)cc1` (configuration not stated), the AC50 entry is “inactive”.

For the molecule `Cc1cccc(-c2c3c(=O)n(C)c(=O)n(C)c3cn2C2CCCCC2)c1`, the AC50 result is “inactive”.

In the case of `CC1CN(C(=O)COc2ncnc3ccccc23)CC(C)O1` (configuration not stated), the AC50 entry was “inactive”.

`CCCn1cnc2c(SCC(=O)O)nc(N)nc21`: the activity, negative = inhibition is 7.62% [at 11.4 µM].

Consider `COc1ccc(C(=O)N2CCCCC2)cc1S(=O)(=O)Nc1ccccc1`, for which the AC50 result is “inactive”.

On to `CCN1CCN(Cc2ccc(NC(=O)Nc3cccs3)cc2)CC1`, for which the AC50 entry is “inactive”.

As for `O=[N+]([O-])c1ccc(N2CCN(CCOc3nonc3-c3ccccc3)CC2)c(Cl)c1`, the AC50 was 0.112 µM (active).

Take `COc1ccccc1NC(=S)NCCc1ccccc1`: the AC50 was 7.08 µM (active).

In the case of `COc1cc(-c2nnc(-c3ccc(N4CCOCC4)cc3)o2)cc(OC)c1OC`, the AC50 entry is “inactive”.

Regarding `O=C1c2c(O)cc(O)cc2O[C@@H](c2ccc(O)c(O)c2)[C@H]1O`, the AC50 entry is “inactive”.

For `O=C(c1cnccn1)N1CCC[C@@]2(CCN(c3ncccn3)C2)C1`, the AC50 result was “inactive”.

As for `C=CC[C@H](N)C(=O)O`, the AC50 result is “inactive”.

For the molecule `CN(C)C[C@H]1CCC2=C(C1=O)C(c1ccc(Cl)c(Cl)c1)C1=C(CC[C@H](CN(C)C)C1=O)O2`, the activity, negative = inhibition is -12.4% [at 11.4 µM].

Take `O=C(CCc1ccccc1)Nc1ncn[nH]1`: the AC50 result was “inactive”.

As to `c1cncc(CNc2ncncc2-c2ccc3c(c2)OCO3)c1`, the AC50 was 15.8 µM (active).

Take `C[N+](C)(N)Cc1csc(-c2ccc(Cl)cc2)n1`: the activity, negative = inhibition was -18.9% [at 11.4 µM].

In the case of `CCCn1c(=O)c2[nH]c(-c3ccc(OCC(=O)NCCN)cc3)nc2n(CCC)c1=O`, the AC50 entry was “inactive”.

Regarding `C/C(CCN1CCc2nc(-c3ccccc3)c(-c3ccccc3)cc2C1)=N\O[C@@H](C)c1cn([C@H](CO)Cc2ccccc2)nn1`, the activity, negative = inhibition is -8.59% [at 11.4 µM] and -16.7% [at 11.4 µM].

For the molecule `CCN(CCCNC(=O)C1CCN(S(=O)(=O)CC)CC1)c1cccc(C)c1`, the AC50 was 25.1 µM (active).

Consider `Clc1cccc(Cl)c1NC1=NCCN1`, for which the AC50 is 10 µM (active).

As for `CN(C)CC(O)COc1ccc(C(C)(C)c2ccc(OCC(O)CN(C)C)cc2)cc1` (configuration not stated), the AC50 result is “inactive”.

Consider `Cn1cccc1C(=O)N1CCC2(CCN(Cc3nccs3)CC2)CC1`, for which the AC50 result is “inactive”.

For `COCc1c(C(=O)OCC(=O)N2c3ccccc3NC(=O)C2(C)C)oc2ccccc12`, the AC50 result is “inactive”.

Regarding `COCCCNC(=O)C1C2C=CC3(CN(Cc4ccc(C)cc4)C(=O)C13)O2` (configuration not stated), the AC50 entry is “inactive”.

For `COc1ccc(/C=N/n2c(C)nnc2C)c(OC)c1`, the AC50 result was “inactive”.

Take `O=[N+]([O-])c1ccccc1/C=N/n1c(COc2ccccc2)n[nH]c1=S`: the AC50 result was “inactive”.

As to `O=C1C2CCC(C(O)C2)N1Cc1ccccc1` (configuration not stated), the AC50 entry is “inactive”.

As to `C/C(=N\N1CCN(C2c3ccccc3-c3ccccc32)CC1)c1cccnc1`, the AC50 is 2 µM (active).

In the case of `COc1cccc(-c2cc(N(C)Cc3ccco3)ncn2)c1`, the AC50 is 15.8 µM (active).

On to `COC(=O)[C@@H]1CC[C@H](C)[C@@H](c2ccc(C)cc2)N1C(=O)c1ccc(/C=N\O[C@@H]2O[C@H](COC(C)=O)[C@H](OC(C)=O)[C@H](OC(C)=O)[C@H]2OC(C)=O)cc1`, for which the activity, negative = inhibition is -6.2% [at 11.4 µM].

Take `O=C(OC(C(=O)NC1CCCC1)c1ccncc1)C1=Cc2ccccc2OC1` (configuration not stated): the AC50 entry is “inactive”.

In the case of `c1ccc(C[n+]2cccc(-c3cc4ccccc4[nH]3)c2)cc1`, the AC50 was 1.26 µM (active).

In the case of `O=C(O)[C@H]1[C@H](C(=O)O)[C@H](C(=O)O)C[C@@H]1C(=O)O`, the activity, negative = inhibition is -4.27% [at 11.4 µM].

`COc1ccccc1N1CCN(CCCNc2cc(=O)n(C)c(=O)n2C)CC1`: the AC50 entry was “inactive”.

As to `N=C(N)SCCN`, the AC50 entry was “inactive”.

For the molecule `CS(=O)(=O)Nc1ccc([N+](=O)[O-])cc1Oc1ccccc1`, the AC50 entry is “inactive”.

Turning to `O=c1cnc2cnc(Nc3ccccc3)nc2n1Cc1cccs1`, the AC50 result was “inactive”.

As for `Cc1ccc(S(=O)(=O)NC(=O)c2cccn2C)cc1`, the AC50 entry is “inactive”.

With `Cc1ccc(C)c(-c2cc(C(=O)Nc3sc(C)c(C)c3C(N)=O)c3ccccc3n2)c1`, the AC50 result is “inactive”.

`CS(=O)(=O)N1CCC[C@@]2(CCN(c3ccccc3)C2)C1`: the AC50 result was “inactive”.

With `COc1ccc(-n2c(SC)nc(O)c(Cc3ccccc3)c2=O)cc1`, the AC50 entry is “inactive”.

For the molecule `Cc1cccc(-n2nnc3cnn(C)c3c2=O)c1`, the AC50 entry was “inactive”.

Regarding `NC(=O)CSc1nc2sc(-c3ccccc3)cc2c(=O)n1N`, the AC50 entry is “inactive”.

In the case of `CCCCN1CSC(=S)N(Cc2ccccc2)C1`, the AC50 was 3.98 µM (active).

As for `COc1ccccc1S(=O)(=O)Nc1ccc(-c2nnc3n2CCCCC3)cc1`, the AC50 entry was “inactive”.

`O=c1cnc2cnc(Oc3cccc(Cl)c3)nc2n1C[C@H]1CCCO1`: the AC50 entry was “inactive”.

Consider `CCCS(=O)(=O)N1CCN(CC2CC=CCC2)CC1` (configuration not stated), for which the AC50 is 1.12 µM (active).

On to `CC(=O)OC[C@@H]1O[C@@H](O/N=C2/C[C@@H](O)[C@@H](O)[C@@H]3[C@@H]4C(=O)N(Cc5ccc6c(c5)OCO6)C(=O)[C@H]4CC[C@H]23)[C@H](OC(C)=O)[C@H](OC(C)=O)[C@@H]1OC(C)=O`, for which the AC50 is 3.16 µM (active).

In the case of `Brc1ccc(/C=C/C=N/Nc2nc3ccccc3s2)cc1`, the AC50 entry is “inactive”.

Take `CCOC(=O)c1oc2ccccc2c1NC(=O)c1ccc(S(=O)(=O)N(C)C)cc1`: the AC50 entry is “inactive”.

Turning to `CCC(=O)Nc1ccc(C(=O)NNC(=O)c2cccs2)cc1`, the AC50 entry was “inactive”.

As to `C[N+]1(C)C[C@@H](O)C[C@@H]1C(=O)[O-]`, the AC50 result is “inactive”.

With `Cn1c(=O)c2[nH]c(CCS)nc2n(C)c1=O`, the activity, negative = inhibition is 4.9% [at 11.4 µM].

Consider `CCOC(=O)COc1c(OC)cc(Cl)cc1C1Nc2ccccc2C(=O)N1c1ccc(F)cc1` (configuration not stated), for which the AC50 entry was “inactive”.

For the molecule `C/C(CCC(=O)OC[C@@H]1O[C@H](C#Cc2ccccc2)C=C[C@@H]1Oc1ccc(C)cc1)=N/OC[C@@H](C)[C@H](OCc1ccccc1)C(C)C`, the activity, negative = inhibition was -14.2% [at 11.4 µM].

For `CC1Cc2ccccc2N1Cc1nc2cc(C(F)(F)F)ccc2c(=O)[nH]1` (configuration not stated), the AC50 entry was “inactive”.

With `Cn1c(=O)[nH]c(=O)c2c1nc(NCCCO)n2CCCc1ccccc1`, the AC50 entry is “inactive”.

Consider `O=C(c1ccccc1)c1ccc(OCC(O)CN2CCN(Cc3ccccc3)CC2)cc1` (configuration not stated), for which the AC50 was 3.16 µM (active).

As to `O=C(CSc1ncccn1)Nc1ccc(S(=O)(=O)N2CCCCC2)cc1`, the AC50 entry is “inactive”.

Regarding `Cc1cccc(NC(=O)CCS(=O)(=O)c2cccc3nsnc23)c1C`, the AC50 entry was “inactive”.

As to `COCCn1c(=O)c(-c2cccs2)nc2cnc(OC)nc21`, the AC50 result was “inactive”.

As for `COc1ccc(C2N=C(N)N=C(N)N2c2ccccc2OC)cc1OC` (configuration not stated), the AC50 is 7.08 µM (active).

For `CC(=O)c1cnc2cc(C)nn2c1C`, the AC50 entry is “inactive”.

In the case of `COc1ccc(NC(=O)C(F)(F)F)cc1OC`, the AC50 entry is “inactive”.

As for `CS/C(N)=N/N=C/c1ccc([N+](=O)[O-])cc1`, the AC50 entry is “inactive”.

Regarding `O=C(O)/C=C\C=C/c1ccc2c(c1)OCO2`, the activity, negative = inhibition was -10.2% [at 11.4 µM].

Turning to `COc1ccc(NC(=O)NCCCN2CCCCC2C)cc1` (configuration not stated), the AC50 was 1.58 µM (active).

Take `c1cncc(CNc2nc(-c3ccoc3)nc3ccccc23)c1`: the AC50 is 5.01 µM (active).

Consider `CCNc1ncc2nc(-c3cccs3)c(=O)n(CCC#N)c2n1`, for which the AC50 was 1.26 µM (active).

Take `CCOC(=O)C1CCCN(C(=O)CCCOc2cc(=O)n(C)c3ccccc23)C1` (configuration not stated): the AC50 entry is “inactive”.

As to `COc1cc(CNCc2cccs2)ccc1OCC(N)=O`, the AC50 is 2 µM (active).

As for `O=C1C=CC(=Nc2cccc3c(N=C4C=CC(=O)O4)cccc23)O1`, the activity, negative = inhibition was 3.55% [at 11.4 µM].

Consider `CC1(C)Oc2cc(N)c([N+](=O)[O-])cc2O1`, for which the AC50 result was “inactive”.

`CCOC(=O)c1c(C)nc2sc3c(=O)n(-c4ccc(C)cc4)cnc3c2c1-c1ccc(OC)cc1`: the AC50 entry is “inactive”.

Regarding `NC(=O)c1cc[n+](CC2=C(C(=O)O)N3C(=O)[C@@H](NC(=O)[C@H](c4ccccc4)S(=O)(=O)[O-])[C@@H]3SC2)cc1`, the AC50 result is “inactive”.

As for `CC/C(O)=C(\C#N)c1nnc2n1CCCCC2`, the AC50 entry was “inactive”.

`CC(=O)Nc1ccc(S(=O)(=O)NC2(C(F)(F)F)NC(=O)N(c3ccc(Cl)cc3)C2=O)cc1` (configuration not stated): the AC50 entry is “inactive”.

Regarding `CC(C)CN1CCC2(CC1)CCN(C(=O)c1cnccn1)CC2`, the AC50 was 10 µM (active).

As for `Cc1ccc(C(=O)NC2CCCCC2)cc1`, the AC50 entry was “inactive”.
